Assay results taken from PubChem BioAssay (EPA / NIEHS).
Several values for one entry are separate records, joined by “and”; a condition that tells them apart may be missing. Equal values may be shown once. Activity calls are given as the source filed them. The calls were made as follows: active = hit-call score of the fitted dose curve at least 0.9, where 1 is the maximum; inactive = score below 0.9.

Assay: CCTE_Shafer_MEA_acute_spike_number: CCTE's Neural Acute Assay for Total Number of Spikes, Shafer Lab (AID 2284008);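 as to AC50: curve fitted for decrease in spike count so AC50 reflects inhibitors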
Outline: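 Primary rat cortical neurons on 16-electrode MEA wells; on DIV 13 or 15, 40-min baseline then 40-min recording with compound (0.03-40 uM) at 37 C. Spikes detected at 8x rms noise; percent change versus baseline, DMSO as negative control.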

Row | SMILES | outcome | AC50
1 | CC(C)(OOC(C)(C)c1ccccc1)c1ccccc1 | inactive | 
2 | ClC1=C(Cl)C2(Cl)C3C(Cl)C=CC3C1(Cl)C2(Cl)Cl (configuration not stated) |  | 7.52 µM (active)
3 | Clc1ccc(C(c2ccc(Cl)cc2)C(Cl)(Cl)Cl)cc1 | inactive | 
4 | N#CC(Br)Br | inactive | 
5 | O=Cc1ccco1 | inactive | 
6 | c1ccc(NNc2ccccc2)cc1 | inactive | 
7 | c1ccc(N=Nc2ccccc2)cc1 | inactive | 
8 | CCCCOC(=O)c1ccccc1C(=O)OCc1ccccc1 |  | 3.11 µM (active)
9 | O=[N+]([O-])C(Br)(CO)CO |  | 33.6 µM (active)
10 | CC(C)(C)C(O)(CCc1ccc(Cl)cc1)Cn1cncn1 (configuration not stated) |  | 3.76 µM (active)
11 | CC(C)(O)c1cnn2c(-c3ccc(F)c(-c4c(F)cccc4C#N)c3)cnc2n1 |  | 0.713 µM (active)
12 | Cc1cc(N=Nc2ccccc2C)ccc1N | inactive | 
13 | O=P(OCCCl)(OCCCl)OCCCl | inactive | 
14 | CCCCCOC(=O)c1ccccc1C(=O)OCCCCC |  | 2.58 µM (active)
15 | COC(=O)Nc1nc2ccccc2[nH]1 | inactive | 
16 | CCC[CH2][Sn]([Cl])([CH2]CCC)[CH2]CCC |  | 40.1 nM (active) and 70.2 nM (active)
17 | O=C(Oc1ccc(Br)cc1)N1CCN2CCC1CC2 | inactive | 
18 | Clc1ccc(C(c2ccc(Cl)cc2)C(Cl)Cl)cc1 |  | 2.95 µM (active)
19 | CCCCCCCCn1sccc1=O | inactive | 
20 | CCC(C)c1ccc(O)cc1 (configuration not stated) |  | 20 µM (active)
21 | O=[N+]([O-])c1ccc(Oc2ccc(Cl)cc2Cl)cc1 |  | 9.28 µM (active)
22 | [Cl-].[Cl-].[Hg+2] |  | 31.4 µM (active)
23 | O=C(N[C@H](c1ccccc1)[C@@H]1CN2CCC1CC2)c1c(Cl)ccc(C(F)(F)F)c1Cl |  | 1.55 µM (active)
24 | ClCCOCCCl | inactive | 
25 | CCN(CC)CCO | inactive | 
26 | CCN(CC)N=O | inactive | 
27 | CC(C)COC(=O)c1ccccc1C(=O)OCC(C)C |  | 7.13 µM (active)
28 | C[N+](C)(C)CC1CO1 (configuration not stated) | inactive | 
29 | ClC1=C(Cl)[C@]2(Cl)[C@H]3[C@H]([C@@H]4C=C[C@H]3C4)[C@@]1(Cl)C2(Cl)Cl | inactive | 
30 | Cc1ccc(N)c(N)c1 | inactive | 

Assay: CCTE_Harrill_HTTr_Viability_MCF7: CCTE's 6-hour Cell Viability Assessment for the High-Throughput Transcriptomics (HTTr) Platform, in MCF-7 cells cultured in DMEM + 10% fetal bovine serum, Harrill Lab (AID 2284010)
Outline: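 Propidium iodide exclusion, imaged by high-content analysis, gauged viability after a six-hour exposure across eight concentrations. Cells were MCF-7 grown in DMEM with 10% fetal bovine serum; fits run in both directions against DMSO.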

Row | SMILES | outcome | AC50
31 | CC(C)(OOC(C)(C)c1ccccc1)c1ccccc1 | inactive | 
32 | CC(C)N(Cc1ccccc1)C(=O)C(C)(C)C | inactive | 
33 | ClC1=C(Cl)C2(Cl)C3C(Cl)C=CC3C1(Cl)C2(Cl)Cl (configuration not stated) | inactive | 
34 | Clc1ccc(C(c2ccc(Cl)cc2)C(Cl)(Cl)Cl)cc1 | inactive | 
35 | N#CC(Br)Br | inactive | 
36 | C=CCc1ccc2c(c1)OCO2 | inactive | 
37 | C[C@]12C=CC3=C4CCC(=O)C=C4CC[C@H]3[C@@H]1CC[C@@H]2O | inactive | 
38 | c1ccc(NNc2ccccc2)cc1 | inactive | 
39 | Cn1cc(-c2ccccc2)c(=O)c(-c2cccc(C(F)(F)F)c2)c1 | inactive | 
40 | c1ccc(N=Nc2ccccc2)cc1 | inactive | 
41 | Cc1ccc([N+](=O)[O-])cc1 | inactive | 
42 | CCCCOC(=O)c1ccccc1C(=O)OCc1ccccc1 | inactive | 
43 | O=[N+]([O-])C(Br)(CO)CO | inactive | 
44 | CC(C)(C)C(O)(CCc1ccc(Cl)cc1)Cn1cncn1 (configuration not stated) | inactive | 
45 | CC(C)(O)c1cnn2c(-c3ccc(F)c(-c4c(F)cccc4C#N)c3)cnc2n1 | inactive | 
46 | Cc1cc(N=Nc2ccccc2C)ccc1N | inactive | 
47 | COc1cc(C=O)cc2c1[C@H](COC(N)=O)[C@]1(OC(C)=O)ON2C[C@H]2[C@@H]1N2C(C)=O | inactive | 
48 | CCOC(=O)[C@]1(c2ccccc2)Oc2ccccc2[C@@H]1N | inactive | 
49 | O=P(OCCCl)(OCCCl)OCCCl | inactive | 

Row | SMILES | outcome | AC50
50 | CCCCCOC(=O)c1ccccc1C(=O)OCCCCC | inactive | 
51 | Nc1ccc(N=Nc2ccccc2)cc1 | inactive | 
52 | COC(=O)Nc1nc2ccccc2[nH]1 | inactive | 
53 | CCC[CH2][Sn]([Cl])([CH2]CCC)[CH2]CCC |  | 11.8 µM (active)
54 | O=C(Oc1ccc(Br)cc1)N1CCN2CCC1CC2 | inactive | 
55 | Clc1ccc(C(c2ccc(Cl)cc2)C(Cl)Cl)cc1 | inactive | 
56 | CCCCCCCCn1sccc1=O | inactive | 
57 | CCC(C)c1ccc(O)cc1 (configuration not stated) | inactive | 
58 | O=[N+]([O-])c1ccc(Oc2ccc(Cl)cc2Cl)cc1 | inactive | 
59 | [Cl-].[Cl-].[Hg+2] | inactive | 
60 | O=C(N[C@H](c1ccccc1)[C@@H]1CN2CCC1CC2)c1c(Cl)ccc(C(F)(F)F)c1Cl | inactive | 
61 | ClCCOCCCl | inactive | 
62 | CCN(CC)CCO | inactive | 
63 | CCN(CC)N=O | inactive | 
64 | CC(C)COC(=O)c1ccccc1C(=O)OCC(C)C | inactive | 
65 | C[N+](C)(C)CC1CO1 (configuration not stated) | inactive | 
66 | ClC1=C(Cl)[C@]2(Cl)[C@H]3[C@H]([C@@H]4C=C[C@H]3C4)[C@@]1(Cl)C2(Cl)Cl | inactive | 
67 | Cc1ccc(N)c(N)c1 | inactive | 
